# Assays:
# Test in all cases: DAPPL (digital affinity profiling via proximity ligation, sequencing); 10 mM Tris-HCl pH 7.5, 50 mM NaCl, 1 mM DTT, 4% glycerol, room temperature, 30 min; GST-TFs on glutathione beads, 16-mer random dsDNA library, 0.1% formaldehyde crosslink after washing; high values mean tight binding
# [1] = biological target: T1, FLI1 (Homo sapiens, UniProt Q01543 1-452); conditions: protein: recombinant; tags: N-terminal GST; dsDNA, one strand shown
# T1 sequence: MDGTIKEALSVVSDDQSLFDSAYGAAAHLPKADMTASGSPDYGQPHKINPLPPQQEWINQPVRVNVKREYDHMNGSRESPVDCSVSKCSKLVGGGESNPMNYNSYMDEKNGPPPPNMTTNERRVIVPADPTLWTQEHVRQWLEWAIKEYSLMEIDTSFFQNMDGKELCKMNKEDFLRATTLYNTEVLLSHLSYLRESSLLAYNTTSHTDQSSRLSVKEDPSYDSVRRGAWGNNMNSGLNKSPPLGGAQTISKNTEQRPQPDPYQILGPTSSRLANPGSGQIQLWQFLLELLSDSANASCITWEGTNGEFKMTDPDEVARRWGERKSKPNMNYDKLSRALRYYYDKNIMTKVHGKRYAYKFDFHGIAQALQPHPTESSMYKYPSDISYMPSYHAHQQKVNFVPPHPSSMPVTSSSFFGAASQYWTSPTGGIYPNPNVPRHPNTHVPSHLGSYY
# Procedure, shortened: (§1)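 Sequencing on an Illumina NextSeq500 followed washing, crosslinking with 0.1% formaldehyde, proximity ligation (BsaI/T4 ligase, 1 h, 37 °C) and PCR amplification of pools that had been incubated for 30 min at room temperature with 200 nmole of a random double-stranded 16-mer DNA library in Tris/NaCl/DTT/glycerol buffer. Each pool held DNA-barcoded human transcription factors, expressed in yeast as GST fusions and captured on glutathione beads, plus a tag-only sample. Binding signal is a hexamer's read frequency for a factor divided by its frequency in the tag-only sample.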
# [2] = biological target: T2, ELK1 (Homo sapiens, UniProt P19419 1-428); conditions: protein: recombinant; tags: N-terminal GST; dsDNA, one strand shown
# T2 sequence: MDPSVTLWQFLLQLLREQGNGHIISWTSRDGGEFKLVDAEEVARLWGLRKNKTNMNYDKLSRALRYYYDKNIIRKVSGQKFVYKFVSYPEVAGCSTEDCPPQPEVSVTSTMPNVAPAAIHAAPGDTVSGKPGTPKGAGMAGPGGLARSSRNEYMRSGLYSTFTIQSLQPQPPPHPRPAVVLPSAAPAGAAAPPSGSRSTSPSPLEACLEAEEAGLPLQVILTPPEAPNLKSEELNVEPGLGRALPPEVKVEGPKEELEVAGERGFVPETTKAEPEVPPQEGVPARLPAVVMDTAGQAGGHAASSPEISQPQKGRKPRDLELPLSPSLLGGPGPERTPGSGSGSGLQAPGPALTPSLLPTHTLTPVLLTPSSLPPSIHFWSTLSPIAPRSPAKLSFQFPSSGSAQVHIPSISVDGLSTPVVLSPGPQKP
# Procedure, shortened: as §1
# [3] = biological target: T3, GABPA (Homo sapiens, UniProt Q06546 1-454); conditions: protein: recombinant; tags: N-terminal GST; dsDNA, one strand shown
# T3 sequence: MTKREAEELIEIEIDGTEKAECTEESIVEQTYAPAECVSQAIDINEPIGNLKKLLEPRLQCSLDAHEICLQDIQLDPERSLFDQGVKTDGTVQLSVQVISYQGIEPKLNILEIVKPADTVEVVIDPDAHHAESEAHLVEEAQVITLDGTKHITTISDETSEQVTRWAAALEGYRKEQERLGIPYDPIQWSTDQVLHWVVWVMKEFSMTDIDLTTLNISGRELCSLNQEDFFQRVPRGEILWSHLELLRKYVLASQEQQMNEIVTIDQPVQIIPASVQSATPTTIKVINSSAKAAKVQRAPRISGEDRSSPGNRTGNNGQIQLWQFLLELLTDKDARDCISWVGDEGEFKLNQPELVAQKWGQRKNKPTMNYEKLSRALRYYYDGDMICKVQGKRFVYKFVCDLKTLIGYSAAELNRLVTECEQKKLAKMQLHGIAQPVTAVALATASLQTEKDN
# Procedure, shortened: as §1
# [4] = biological target: T4, ERG (Homo sapiens, UniProt P11308 1-479); conditions: protein: recombinant; tags: N-terminal GST; dsDNA, one strand shown
# T4 sequence: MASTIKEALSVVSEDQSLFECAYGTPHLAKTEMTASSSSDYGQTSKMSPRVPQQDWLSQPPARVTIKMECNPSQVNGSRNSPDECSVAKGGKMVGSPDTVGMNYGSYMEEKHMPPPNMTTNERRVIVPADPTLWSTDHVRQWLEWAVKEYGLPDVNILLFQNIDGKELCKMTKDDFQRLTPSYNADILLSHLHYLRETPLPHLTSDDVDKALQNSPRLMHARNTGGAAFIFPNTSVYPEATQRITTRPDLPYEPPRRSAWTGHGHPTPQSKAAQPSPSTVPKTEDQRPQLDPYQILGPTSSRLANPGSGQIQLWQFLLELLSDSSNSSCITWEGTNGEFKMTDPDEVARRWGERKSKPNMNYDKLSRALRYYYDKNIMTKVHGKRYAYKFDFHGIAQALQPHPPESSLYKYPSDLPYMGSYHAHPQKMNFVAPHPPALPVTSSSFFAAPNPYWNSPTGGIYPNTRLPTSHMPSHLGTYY
# Procedure, shortened: as §1
# [5] = biological target: ELF1 (Homo sapiens, UniProt P32519 1-619); conditions: protein: recombinant; tags: N-terminal GST; dsDNA, one strand shown
# Chain of ELF1 (P32519 whole entry): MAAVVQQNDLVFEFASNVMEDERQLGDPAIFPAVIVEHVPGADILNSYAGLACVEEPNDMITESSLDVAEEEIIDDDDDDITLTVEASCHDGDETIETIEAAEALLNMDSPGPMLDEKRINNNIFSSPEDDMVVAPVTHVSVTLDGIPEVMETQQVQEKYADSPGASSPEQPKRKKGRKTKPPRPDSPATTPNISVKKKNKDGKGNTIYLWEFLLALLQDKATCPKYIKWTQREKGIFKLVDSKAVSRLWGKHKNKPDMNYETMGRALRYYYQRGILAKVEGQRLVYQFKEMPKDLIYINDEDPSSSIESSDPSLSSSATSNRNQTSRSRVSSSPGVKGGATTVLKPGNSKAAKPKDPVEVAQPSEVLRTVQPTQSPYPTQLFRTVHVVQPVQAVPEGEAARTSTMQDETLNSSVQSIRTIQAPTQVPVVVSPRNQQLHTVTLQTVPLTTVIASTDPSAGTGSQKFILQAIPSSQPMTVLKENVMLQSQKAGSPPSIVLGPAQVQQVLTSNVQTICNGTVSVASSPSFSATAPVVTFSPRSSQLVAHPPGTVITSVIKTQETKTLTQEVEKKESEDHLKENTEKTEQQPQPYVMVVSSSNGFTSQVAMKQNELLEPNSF
# Procedure, shortened: as §1
# [6] = biological target: T5, EHF (Homo sapiens, UniProt Q9NZC4 1-300); conditions: protein: recombinant; tags: N-terminal GST; dsDNA, one strand shown
# T5 sequence: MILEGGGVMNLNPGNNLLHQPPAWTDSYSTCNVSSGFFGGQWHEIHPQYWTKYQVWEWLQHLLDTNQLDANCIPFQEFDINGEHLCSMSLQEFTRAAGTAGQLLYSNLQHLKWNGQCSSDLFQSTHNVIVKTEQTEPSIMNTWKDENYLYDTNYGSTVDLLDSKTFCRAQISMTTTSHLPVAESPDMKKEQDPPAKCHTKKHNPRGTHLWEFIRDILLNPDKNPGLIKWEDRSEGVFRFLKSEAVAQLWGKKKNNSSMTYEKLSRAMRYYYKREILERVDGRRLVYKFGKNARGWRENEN
# Procedure, shortened: as §1
# [7] = biological target: SPI1 (Homo sapiens, UniProt P17947 1-270); conditions: protein: recombinant; tags: N-terminal GST; dsDNA, one strand shown
# Procedure, shortened: as §1
# [8] = biological target: SPIB (Homo sapiens, UniProt Q01892 1-262); conditions: protein: recombinant; tags: N-terminal GST; dsDNA, one strand shown
# Chain of SPIB (Q01892 whole entry): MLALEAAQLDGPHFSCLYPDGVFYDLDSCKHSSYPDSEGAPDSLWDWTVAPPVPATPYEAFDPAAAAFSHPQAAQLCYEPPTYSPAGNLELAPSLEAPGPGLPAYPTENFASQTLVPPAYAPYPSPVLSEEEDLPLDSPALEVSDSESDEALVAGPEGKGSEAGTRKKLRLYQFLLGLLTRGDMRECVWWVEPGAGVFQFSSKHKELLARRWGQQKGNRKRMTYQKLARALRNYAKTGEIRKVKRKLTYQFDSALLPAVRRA
# Procedure, shortened: as §1
# [9] = biological target: T6, ELK3 (Homo sapiens, UniProt P41970 1-407); conditions: protein: recombinant; tags: N-terminal GST; dsDNA, one strand shown
# T6 sequence: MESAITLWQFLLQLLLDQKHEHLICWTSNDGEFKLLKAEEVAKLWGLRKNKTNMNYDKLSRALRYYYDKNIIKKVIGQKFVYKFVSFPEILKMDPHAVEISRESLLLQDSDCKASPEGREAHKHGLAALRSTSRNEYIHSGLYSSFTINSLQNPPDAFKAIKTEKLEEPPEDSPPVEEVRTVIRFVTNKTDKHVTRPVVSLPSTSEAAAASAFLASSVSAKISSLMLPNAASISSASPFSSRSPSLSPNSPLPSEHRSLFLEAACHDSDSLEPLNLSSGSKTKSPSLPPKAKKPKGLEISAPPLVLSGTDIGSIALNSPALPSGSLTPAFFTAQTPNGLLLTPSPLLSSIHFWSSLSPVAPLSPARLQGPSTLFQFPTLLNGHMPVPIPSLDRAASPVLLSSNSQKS
# Procedure, shortened: as §1
# [10] = biological target: T7, FEV (Homo sapiens, UniProt Q99581 1-238); conditions: protein: recombinant; tags: N-terminal GST; dsDNA, one strand shown
# T7 sequence: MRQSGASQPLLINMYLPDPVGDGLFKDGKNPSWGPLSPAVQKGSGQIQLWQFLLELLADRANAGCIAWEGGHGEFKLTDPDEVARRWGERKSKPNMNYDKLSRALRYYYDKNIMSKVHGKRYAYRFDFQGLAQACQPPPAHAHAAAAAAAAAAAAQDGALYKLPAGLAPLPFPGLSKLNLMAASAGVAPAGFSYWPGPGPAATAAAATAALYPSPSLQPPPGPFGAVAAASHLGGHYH
# Procedure, shortened: as §1
# [11] = biological target: ETV5 (Homo sapiens, UniProt P41161 1-510); conditions: protein: recombinant; tags: N-terminal GST; dsDNA, one strand shown
# Chain of ETV5 (P41161 whole entry): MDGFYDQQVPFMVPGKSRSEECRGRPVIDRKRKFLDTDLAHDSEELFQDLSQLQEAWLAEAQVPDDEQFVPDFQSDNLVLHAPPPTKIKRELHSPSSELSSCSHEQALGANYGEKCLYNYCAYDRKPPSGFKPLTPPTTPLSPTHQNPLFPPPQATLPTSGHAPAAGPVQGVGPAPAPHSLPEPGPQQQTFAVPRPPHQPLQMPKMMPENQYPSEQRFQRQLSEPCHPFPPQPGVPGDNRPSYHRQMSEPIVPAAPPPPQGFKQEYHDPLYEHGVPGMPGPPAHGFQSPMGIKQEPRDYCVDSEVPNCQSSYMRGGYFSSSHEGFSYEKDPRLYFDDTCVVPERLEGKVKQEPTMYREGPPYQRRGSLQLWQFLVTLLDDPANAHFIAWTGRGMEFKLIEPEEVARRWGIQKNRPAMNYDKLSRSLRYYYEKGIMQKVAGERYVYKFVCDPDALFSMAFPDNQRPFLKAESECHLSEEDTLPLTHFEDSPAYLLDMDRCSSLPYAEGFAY
# Procedure, shortened: as §1
# [12] = biological target: HSF1 (Homo sapiens, UniProt Q00613 1-529); conditions: protein: recombinant; tags: N-terminal GST; chain copies: 3; dsDNA, one strand shown
# Chain of HSF1 (Q00613 whole entry): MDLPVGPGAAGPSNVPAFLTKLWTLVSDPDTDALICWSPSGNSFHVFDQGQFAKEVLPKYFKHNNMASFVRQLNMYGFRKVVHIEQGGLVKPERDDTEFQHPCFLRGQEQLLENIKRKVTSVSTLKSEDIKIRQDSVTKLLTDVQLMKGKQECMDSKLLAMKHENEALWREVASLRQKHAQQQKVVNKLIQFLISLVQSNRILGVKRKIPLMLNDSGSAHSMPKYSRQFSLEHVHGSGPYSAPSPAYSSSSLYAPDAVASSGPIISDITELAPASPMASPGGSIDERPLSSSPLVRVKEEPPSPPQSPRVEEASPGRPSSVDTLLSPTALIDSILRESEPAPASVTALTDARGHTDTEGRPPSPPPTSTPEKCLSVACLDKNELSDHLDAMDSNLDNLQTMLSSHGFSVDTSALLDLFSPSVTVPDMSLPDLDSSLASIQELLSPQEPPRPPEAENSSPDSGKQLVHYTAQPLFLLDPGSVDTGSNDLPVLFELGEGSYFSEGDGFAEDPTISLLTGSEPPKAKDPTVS
# Procedure, shortened: as §1
# [13] = biological target: T8, SPIC (Homo sapiens, UniProt Q8N5J4 1-248); conditions: protein: recombinant; tags: N-terminal GST; dsDNA, one strand shown
# T8 sequence: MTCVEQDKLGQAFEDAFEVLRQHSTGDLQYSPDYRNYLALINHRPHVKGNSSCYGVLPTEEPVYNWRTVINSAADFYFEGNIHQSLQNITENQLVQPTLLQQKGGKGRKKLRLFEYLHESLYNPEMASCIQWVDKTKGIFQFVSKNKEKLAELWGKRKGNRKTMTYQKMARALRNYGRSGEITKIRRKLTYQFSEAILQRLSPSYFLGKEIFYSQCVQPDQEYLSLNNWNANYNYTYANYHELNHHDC
# Procedure, shortened: as §1
# [14] = biological target: ELF4 (Homo sapiens, UniProt Q99607 1-663); conditions: protein: recombinant; tags: N-terminal GST; dsDNA, one strand shown
# Chain of ELF4 (Q99607 whole entry): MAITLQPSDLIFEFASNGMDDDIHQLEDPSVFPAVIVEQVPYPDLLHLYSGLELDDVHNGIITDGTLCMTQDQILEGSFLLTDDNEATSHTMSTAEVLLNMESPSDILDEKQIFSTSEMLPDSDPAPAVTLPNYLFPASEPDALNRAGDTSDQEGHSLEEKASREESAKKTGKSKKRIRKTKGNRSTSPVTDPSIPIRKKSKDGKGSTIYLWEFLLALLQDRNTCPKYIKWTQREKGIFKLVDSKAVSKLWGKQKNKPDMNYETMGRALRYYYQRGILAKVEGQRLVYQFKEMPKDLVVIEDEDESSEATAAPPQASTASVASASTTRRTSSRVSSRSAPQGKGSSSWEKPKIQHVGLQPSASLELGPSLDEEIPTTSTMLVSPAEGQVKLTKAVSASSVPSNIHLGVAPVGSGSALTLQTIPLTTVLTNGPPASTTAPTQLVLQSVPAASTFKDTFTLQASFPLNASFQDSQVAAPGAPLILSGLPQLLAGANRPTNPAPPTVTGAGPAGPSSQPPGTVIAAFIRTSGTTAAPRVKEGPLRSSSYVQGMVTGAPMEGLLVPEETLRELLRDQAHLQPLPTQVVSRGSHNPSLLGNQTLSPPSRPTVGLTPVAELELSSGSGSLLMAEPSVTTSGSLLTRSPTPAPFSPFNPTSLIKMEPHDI
# Procedure, shortened: as §1
# [15] = biological target: T9, ELK4 (Homo sapiens, UniProt P28324-2 1-405); conditions: protein: recombinant; tags: N-terminal GST; dsDNA, one strand shown
# T9 sequence: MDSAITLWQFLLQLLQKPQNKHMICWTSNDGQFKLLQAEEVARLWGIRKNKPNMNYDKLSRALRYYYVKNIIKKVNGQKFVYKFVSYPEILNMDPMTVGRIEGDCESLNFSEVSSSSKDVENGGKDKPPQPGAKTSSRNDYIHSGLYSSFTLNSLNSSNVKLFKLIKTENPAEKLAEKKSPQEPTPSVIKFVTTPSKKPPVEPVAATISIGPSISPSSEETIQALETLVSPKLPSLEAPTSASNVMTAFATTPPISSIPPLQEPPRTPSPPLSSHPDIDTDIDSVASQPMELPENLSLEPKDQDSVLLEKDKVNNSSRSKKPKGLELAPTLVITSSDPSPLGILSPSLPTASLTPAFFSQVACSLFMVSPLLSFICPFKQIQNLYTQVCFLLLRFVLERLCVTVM
# Procedure, shortened: as §1
# [16] = biological target: T10, ETV2 (Homo sapiens, UniProt O00321 1-342); conditions: protein: recombinant; tags: N-terminal GST; dsDNA, one strand shown
# T10 sequence: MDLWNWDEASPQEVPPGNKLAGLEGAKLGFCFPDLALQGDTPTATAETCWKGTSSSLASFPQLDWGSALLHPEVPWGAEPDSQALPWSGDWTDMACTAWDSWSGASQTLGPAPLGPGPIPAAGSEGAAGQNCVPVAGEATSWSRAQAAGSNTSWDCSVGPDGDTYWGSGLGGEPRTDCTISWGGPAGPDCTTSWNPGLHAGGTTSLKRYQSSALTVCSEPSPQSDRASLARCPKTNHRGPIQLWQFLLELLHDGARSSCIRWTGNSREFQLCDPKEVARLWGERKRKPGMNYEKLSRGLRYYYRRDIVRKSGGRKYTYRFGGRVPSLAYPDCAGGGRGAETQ
# Procedure, shortened: as §1
# [17] = biological target: T11, ELF3 (Homo sapiens, UniProt P78545 1-371); conditions: protein: recombinant; tags: N-terminal GST; dsDNA, one strand shown
# T11 sequence: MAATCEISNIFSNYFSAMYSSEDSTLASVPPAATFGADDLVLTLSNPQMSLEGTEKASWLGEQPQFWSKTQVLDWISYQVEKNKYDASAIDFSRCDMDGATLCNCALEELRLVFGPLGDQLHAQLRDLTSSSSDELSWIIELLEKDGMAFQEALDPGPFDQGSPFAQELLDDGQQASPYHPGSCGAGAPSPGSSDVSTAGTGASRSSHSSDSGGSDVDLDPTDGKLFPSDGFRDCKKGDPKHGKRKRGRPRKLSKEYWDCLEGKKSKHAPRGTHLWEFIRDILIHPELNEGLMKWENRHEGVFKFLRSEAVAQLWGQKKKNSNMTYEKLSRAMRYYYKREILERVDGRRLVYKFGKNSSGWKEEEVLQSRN
# Procedure, shortened: as §1
# [18] = biological target: CRX (Homo sapiens, UniProt O43186 1-299); conditions: protein: recombinant; tags: N-terminal GST; dsDNA, one strand shown
# Chain of CRX (O43186 whole entry): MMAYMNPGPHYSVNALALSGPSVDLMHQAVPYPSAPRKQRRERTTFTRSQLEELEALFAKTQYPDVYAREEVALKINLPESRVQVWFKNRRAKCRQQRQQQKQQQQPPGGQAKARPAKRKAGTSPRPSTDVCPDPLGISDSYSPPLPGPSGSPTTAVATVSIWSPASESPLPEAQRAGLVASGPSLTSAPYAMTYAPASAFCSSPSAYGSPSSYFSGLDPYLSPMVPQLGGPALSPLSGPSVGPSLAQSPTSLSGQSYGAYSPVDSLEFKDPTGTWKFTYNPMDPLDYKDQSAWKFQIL
# Procedure, shortened: as §1
# [19] = biological target: ETV1 (Homo sapiens, UniProt P50549 1-477); conditions: protein: recombinant; tags: N-terminal GST; dsDNA, one strand shown
# Chain of ETV1 (P50549 whole entry): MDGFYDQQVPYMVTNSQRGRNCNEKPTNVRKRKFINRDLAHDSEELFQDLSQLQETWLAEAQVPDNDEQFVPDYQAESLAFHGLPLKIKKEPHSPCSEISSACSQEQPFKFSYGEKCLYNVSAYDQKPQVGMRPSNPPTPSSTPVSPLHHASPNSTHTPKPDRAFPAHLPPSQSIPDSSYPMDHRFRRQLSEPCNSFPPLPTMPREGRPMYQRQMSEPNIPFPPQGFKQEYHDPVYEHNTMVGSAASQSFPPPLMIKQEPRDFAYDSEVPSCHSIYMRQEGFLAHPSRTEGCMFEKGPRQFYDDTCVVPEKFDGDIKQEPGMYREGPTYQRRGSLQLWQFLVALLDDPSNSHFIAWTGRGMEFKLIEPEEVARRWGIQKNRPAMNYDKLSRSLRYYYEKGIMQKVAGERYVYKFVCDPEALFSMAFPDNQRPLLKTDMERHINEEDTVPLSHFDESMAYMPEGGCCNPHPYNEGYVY
# Procedure, shortened: as §1
sequence,measurement,setting,value
TCCTCG,binding signal,[1],"1.6 fold enrichment (6-mer frequency, TF over GST control)"
same,binding signal,[2],"1.33 fold enrichment (6-mer frequency, TF over GST control)"
same,binding signal,[3],"1.47 fold enrichment (6-mer frequency, TF over GST control)"
same,binding signal,[4],"1.42 fold enrichment (6-mer frequency, TF over GST control)"
same,binding signal,[5],"1.47 fold enrichment (6-mer frequency, TF over GST control)"
same,binding signal,[6],"1.56 fold enrichment (6-mer frequency, TF over GST control)"
same,binding signal,[7],"1.46 fold enrichment (6-mer frequency, TF over GST control)"
same,binding signal,[8],"1.32 fold enrichment (6-mer frequency, TF over GST control)"
same,binding signal,[9],"1.49 fold enrichment (6-mer frequency, TF over GST control)"
same,binding signal,[10],"1.37 fold enrichment (6-mer frequency, TF over GST control)"
same,binding signal,[11],"1.51 fold enrichment (6-mer frequency, TF over GST control)"
same,binding signal,[12],"1.54 fold enrichment (6-mer frequency, TF over GST control)"
same,binding signal,[13],"1.45 fold enrichment (6-mer frequency, TF over GST control)"
same,binding signal,[14],"1.51 fold enrichment (6-mer frequency, TF over GST control)"
same,binding signal,[15],"1.41 fold enrichment (6-mer frequency, TF over GST control)"
same,binding signal,[16],"1.66 fold enrichment (6-mer frequency, TF over GST control)"
same,binding signal,[17],"1.53 fold enrichment (6-mer frequency, TF over GST control)"
same,binding signal,[18],"1.37 fold enrichment (6-mer frequency, TF over GST control)"
same,binding signal,[19],"1.65 fold enrichment (6-mer frequency, TF over GST control)"
